Z-score and composite z-score data for eleven compounds are collected here from PubChem BioAssay.

Assay [1] can be described thus: resazurin metabolic signal in HepG2 cells – cell-based, resazurin fluorescence, 24 h, PK04 Diversity Set, profiling panel (AID 1172). Note: test concentration not given here. The note with it: HepG2 viability, higher = more signal.
Assay [2] can be described thus: budding yeast growth changes without added modifier – OD600, strain BY4716, 24 h, basal condition, primary screen (AID 1173). Particulars: S. cerevisiae BY4716 growth, OD600, 24 h; higher = more signal, called active from +8 up or from −8 down.
Assay [3] is described as follows: viability profiling in MM1S myeloma cells – cell-based, resazurin fluorescence, basal, 24 h, PK04 Diversity Set, profiling panel (AID 1174).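 Note: MM1S multiple myeloma cell line; test concentration not given here.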 Particulars: higher = more signal, called active from +8 up or from −8 down.
Assay [4] addresses Dihydroorotate dehydrogenase (quinone), mitochondrial (Plasmodium falciparum (isolate 3D7)) (UniProt Q08210). Put plainly: inhibition of P. falciparum DHODH – biochemical, C-terminal His tag, absorbance 600 nm, primary screen (AID 1175).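 Note: recombinant parasite enzyme with a five histidine tag at its C terminus; test concentration not given here.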 Particulars: PfDHODH enzyme, DCIP absorbance 600 nm; higher = more signal, called active from +8 up or from −8 down.
The nature of assay [5]: inhibition of PAO1 biofilm formation – strain PAO1, LB-PBS medium, absorbance 600 nm, primary screen (AID 1176). Note: test concentration not given here. Particulars: P. aeruginosa PAO1 growth/biofilm, A600, 12 h; higher = more signal.
Assay [6] can be described thus: growth modulation of vineyard yeast isolate – strain RM11-1a, OD600, basal, 24 h, primary screen (AID 1177).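 Note: cultures grown under basal conditions with no added stressor; test concentration not given here.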 The note with it: S. cerevisiae RM11-1a growth, OD600, 24 h; higher = more signal, called active from +8 up or from −8 down.
Assay [7] can be described thus: growth of efflux-deficient E. coli DRC39 – strain DRC39, OD650, 24 h, E. coli filamentation inducers, primary screen (AID 1178).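 Note: growth measured as culture turbidity by optical density at 650 nm; test concentration not given here.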 The note with it: E. coli DRC39 acrAB, higher = more signal, called active from +8 up or from −8 down.
Assay [8] can be described thus: growth of efflux-deficient E. coli DRC39 – strain DRC39, OD650, 48 h, E. coli filamentation inducers, primary screen (AID 1179).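 Note: screen aims at cell division blockers that make cells filament.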 The note with it: E. coli DRC39 delta-acrAB growth, higher = more signal, called active from +8 up or from −8 down.
Assay [9] is described as follows: viability profiling in RPMI8226 myeloma cells – cell-based, resazurin fluorescence, basal, 24 h, PK04 Diversity Set, profiling panel (AID 1180).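 Note: RPMI8826 multiple myeloma cell line at 5000 cells per well; test concentration not given here.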 The note with it: higher = more signal.
Assay [10] deals with E3 ubiquitin-protein ligase XIAP (Homo sapiens) (UniProt P98170). Kind of assay: small molecules binding XIAP protein – biophysical, small-molecule microarray, fluorescence 635 nm, primary screen (AID 1181).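 Note: score merges 667 nm emission and signal to noise over triplicate slides.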 Particulars: higher = more signal.
Sequence of E3 ubiquitin-protein ligase XIAP (Homo sapiens) (P98170 whole entry, looked up): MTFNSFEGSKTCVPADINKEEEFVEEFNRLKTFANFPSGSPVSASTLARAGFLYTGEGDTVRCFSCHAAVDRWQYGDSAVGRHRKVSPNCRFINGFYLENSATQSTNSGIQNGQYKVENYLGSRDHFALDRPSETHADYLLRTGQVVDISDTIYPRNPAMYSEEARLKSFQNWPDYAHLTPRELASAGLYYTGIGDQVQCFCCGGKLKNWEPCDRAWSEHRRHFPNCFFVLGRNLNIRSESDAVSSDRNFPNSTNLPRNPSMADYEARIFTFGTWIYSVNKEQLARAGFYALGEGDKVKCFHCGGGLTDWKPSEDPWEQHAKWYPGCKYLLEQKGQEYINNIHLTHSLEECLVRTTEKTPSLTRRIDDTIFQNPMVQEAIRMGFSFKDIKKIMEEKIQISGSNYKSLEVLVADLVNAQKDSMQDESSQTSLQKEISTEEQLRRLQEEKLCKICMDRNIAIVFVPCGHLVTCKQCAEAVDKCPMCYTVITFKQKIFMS

Active and inactive are the calls of the source. Unless noted, the rule behind the calls is not given here.

Sequence of Dihydroorotate dehydrogenase (quinone), mitochondrial (Plasmodium falciparum (isolate 3D7)) (Q08210 whole entry, looked up): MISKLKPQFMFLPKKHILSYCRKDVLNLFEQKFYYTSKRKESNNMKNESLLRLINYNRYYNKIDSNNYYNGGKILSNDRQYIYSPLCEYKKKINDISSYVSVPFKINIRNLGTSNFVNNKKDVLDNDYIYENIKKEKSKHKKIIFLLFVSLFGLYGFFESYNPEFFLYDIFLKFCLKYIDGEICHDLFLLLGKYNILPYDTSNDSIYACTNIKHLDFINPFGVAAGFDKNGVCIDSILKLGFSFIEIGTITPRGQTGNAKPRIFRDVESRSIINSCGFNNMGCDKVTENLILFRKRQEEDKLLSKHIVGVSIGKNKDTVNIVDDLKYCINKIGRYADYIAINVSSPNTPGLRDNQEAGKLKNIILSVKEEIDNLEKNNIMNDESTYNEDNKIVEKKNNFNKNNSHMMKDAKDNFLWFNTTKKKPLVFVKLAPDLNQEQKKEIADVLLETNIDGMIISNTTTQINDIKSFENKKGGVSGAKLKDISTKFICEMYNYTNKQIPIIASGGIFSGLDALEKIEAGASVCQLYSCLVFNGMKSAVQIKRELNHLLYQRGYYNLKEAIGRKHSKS

With `CC(C)=CCCC(C)=CC(O)C1C=CC2C(=O)N(c3ccccc3)C(=O)C2N1Nc1ccc([N+](=O)[O-])cc1` (stereo not given), the z-score is -0.674 in assay [1]; -1.14 (inactive) in assay [2]; -0.753 (inactive) in [3]; 0.492 (inactive) in [5]; -0.853 (inactive) in assay [6]; -1.49 (inactive) in [7]. Also, the figures for the z-score in assay [8] and in assay [9] were -1.43 (inactive) and -0.276, respectively. In addition, the composite z-score was -0.697 (inactive) in assay [4] and 0.0817 in [10].
Turning to `CCOC(=O)C1=CCC(c2cccc(Cl)c2)O1` (stereo not given), the z-score in assay [1] is 0.482; in assay [2], -4.22 (inactive); in [3], 0.402 (inactive); in [5], 0.601 (inactive); in assay [6] it was -1.6 (inactive); in assay [7] it was 0.484 (inactive). In addition, the z-score in assay [8] is -0.16 (inactive); in assay [9], -0.0798. The composite z-score was -0.863 (inactive) in assay [4] and 0.19 in [10].
On to `OCCCC1=CC(c2cccs2)N(Cc2cccc(OC(F)(F)F)c2)CC1` (stereo not given), for which the z-score in assay [1] is -0.505; in [2], -4.17 (inactive); in assay [3] it was -0.656 (inactive); in [5] it was -0.341 (inactive); in assay [6] it was -0.54 (inactive); in [7] it was 0.0886 (inactive). For the same compound, the z-score is -0.573 (inactive) in [8] and -0.175 in [9]. For the same compound, the composite z-score in assay [4] is -1.3 (inactive); in assay [10] it was 0.282.
`COCCOC(=O)N1C(=O)[C@@]2(c3cc(C#Cc4ccc(OC)cc4)ccc31)[C@H](C(=O)N1CCc3cc(OC)c(OC)cc3C1)[C@H]1C(=O)O[C@H](c3ccccc3)[C@H](c3ccccc3)N1[C@@H]2c1ccc(O)cc1`: the z-score in [1] was -0.0637; in assay [2], 1.12 (inactive); in assay [3], -0.108 (inactive); in assay [5] it was 0.858 (inactive); in assay [6] it was 2.08 (inactive); in assay [7], -0.145 (inactive). For the same compound, the z-score in assay [8] was 0.26 (inactive); in [9] it was 0.0506. The composite z-score is 0.751 (inactive) in [4] and 0.202 in assay [10].
In the case of `Cc1ccc(S[C@]2(C(=O)O)CC(=O)N(Cc3ccccc3C(F)(F)F)[C@@H]2c2ccc(CO)cc2)cc1`, the z-score in assay [1] was 0.44; in assay [2], -0.0891 (inactive); in assay [3], 0.478 (inactive); in assay [5], 0.127 (inactive); in assay [6], 0.383 (inactive); in [7] it was 0.232 (inactive). The z-score in assay [8] was 1.14 (inactive); in assay [9] it was -0.285. Moreover, the composite z-score in assay [4] was 0.52 (inactive); in assay [10] it was -0.313.
As for `C=C(C(=O)CC[C@H](OC(=O)c1cccnc1)c1ccc(OCCO)cc1)C(C)C`, the z-score in assay [1] is -0.688; in assay [2], -0.303 (inactive); in assay [3], -2.35 (inactive); in assay [5], 0.273 (inactive); in assay [6], 0.899 (inactive); in [7] it was -0.97 (inactive). Further, the results for the z-score in [8] and in assay [9] were -0.899 (inactive) and -2.53, respectively. Besides, the composite z-score is 0.349 (inactive) in assay [4] and 0.158 in assay [10].
`COC(=O)[C@@]1(Cc2ccc(OC)cc2)[C@H]2c3cc(C(=O)N(C)C)n(Cc4cc(F)c(F)c(F)c4)c3C[C@H]2CN1C(=O)c1ccccc1`: the z-score was -1.07 in assay [1]; 1.83 (inactive) in [2]; -2.61 (inactive) in assay [3]; 4.06 (inactive) in assay [5]; 0.726 (inactive) in assay [6]; -0.337 (inactive) in assay [7]. For the same compound, the values for the z-score in assay [8] and in assay [9] were -0.622 (inactive) and -2.32, respectively. Further, the composite z-score in assay [4] was -2.65 (inactive); in assay [10], 0.0957.
Consider `C#CCOC(=O)N[C@H](C=CCCCC)c1ccccc1`, for which the z-score is 0.063 in assay [1]; 0.578 (inactive) in assay [2]; -0.883 (inactive) in [3]; 0.936 (inactive) in assay [5]; -0.0736 (inactive) in assay [6]; -0.467 (inactive) in assay [7]. In addition, the values for the z-score in assay [8] and in assay [9] were -0.424 (inactive) and -0.137, respectively. The composite z-score is -0.837 (inactive) in [4] and -0.0133 in assay [10].
Regarding `COc1cc2c(cc1OC)CN(C(=O)[C@@H]1[C@H]3C(=O)O[C@H](c4ccccc4)[C@H](c4ccccc4)N3[C@H](c3ccc(O)cc3)[C@@]13C(=O)Nc1ccc(C#CCNC(N)=O)cc13)CC2`, the z-score in [1] is 1.1; in assay [2] it was 0.526 (inactive); in assay [3], 0.602 (inactive); in assay [5] it was 0.723 (inactive); in [6], 2.03 (inactive); in assay [7] it was 0.595 (inactive). Moreover, the z-score was 0.322 (inactive) in assay [8] and 0.431 in assay [9]. The results for the composite z-score in [4] and in assay [10] were -0.0904 (inactive) and -0.0663, respectively.
Take `CC(C)CNC(=O)[C@@]1(c2ccc([N+](=O)[O-])cc2)CC(=O)N(C(C)C)[C@@H]1c1ccc(CO)cc1`: the z-score in [1] was -0.0273; in [2], -0.78 (inactive); in assay [3] it was 1.23 (inactive); in [5], -0.301 (inactive); in assay [6], -0.738 (inactive); in [7], 0.474 (inactive). For the same compound, the z-score in assay [8] is 1.53 (inactive); in assay [9] it was 1.37. The results for the composite z-score in assay [4] and in assay [10] were 1.14 (inactive) and -0.13, respectively.
For the compound `C=C(/C(=C/C[C@@H](OC(=O)c1ccncc1)c1ccccc1OCCO)c1cnc2ccccc2c1)C(C)C`, the z-score in assay [1] is -1.11; in assay [2], -18.3 (active); in [3], -0.807 (inactive); in assay [5] it was 0.485 (inactive); in [6], -21.9 (active); in assay [7] it was -0.328 (inactive). The z-score was -0.805 (inactive) in assay [8] and -0.365 in assay [9]. Moreover, the composite z-score in assay [4] was -6.99 (inactive); in assay [10], 0.326.
